Assay results published in the supplement of paper PMC8728848.
Shown is part of a subset that was picked to be rich in the strongest signals.

Experiments:
Test in all cases: glycan array binding signal (z-score within array); higher = stronger binding
Details in all cases: glycan notation: IUPAC condensed, linker removed
[1] = target: GalNAc(b1-3)Gal(a1-4)Gal(b1-4)GlcNAc
Procedure, shortened: (§1)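 The Consortium for Functional Glycomics database supplied 3228 glycan arrays, of which those lacking an available protein sequence were dropped. The binding signal, a within-array Z-score, was averaged across arrays of the same protein sequence and across linkers. Negative scores can be read as non-binding.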

[2] = target: Glc(a1-4)Glc(a1-4)Glc(a1-4)Glc
Procedure, shortened: as §1

[3] = target: GlcNAc(b1-2)[GlcNAc(b1-4)]Man(a1-3)[GlcNAc(b1-4)][GlcNAc(b1-2)[GlcNAc(b1-6)]Man(a1-6)]Man(b1-4)GlcNAc(b1-4)[Fuc(a1-6)]GlcNAc
Procedure, shortened: as §1

[4] = target: GlcNAc(b1-3)Gal(b1-4)GlcNAc(b1-3)Gal(b1-4)GlcNAc(b1-2)[GlcNAc(b1-3)Gal(b1-4)GlcNAc(b1-3)Gal(b1-4)GlcNAc(b1-6)]Man(a1-6)[GlcNAc(b1-3)Gal(b1-4)GlcNAc(b1-3)Gal(b1-4)GlcNAc(b1-2)Man(a1-3)]Man(b1-4)GlcNAc(b1-4)[Fuc(a1-6)]GlcNAc
Procedure, shortened: as §1

[5] = target: GlcNAc(b1-3)Gal(b1-4)GlcNAc(b1-6)[GlcNAc(b1-3)]Gal(b1-4)GlcNAc
Procedure, shortened: as §1

[6] = target: Man(a1-3)[Man(a1-6)]Man(a1-6)[Man(a1-3)]Man
Procedure, shortened: as §1

[7] = target: Man(a1-3)[Man(a1-6)]Man(a1-6)[Man(a1-3)]Man(b1-4)GlcNAc(b1-4)GlcNAc
Procedure, shortened: as §1

[8] = target: Neu5Ac(a2-3)Gal(b1-3)GlcNAc(b1-4)Gal(b1-4)Glc
Procedure, shortened: as §1

Neu5Ac(a2-3)Gal(b1-4)Glc = target: Neu5Ac(a2-3)Gal(b1-4)Glc
Procedure, shortened: as §1

[9] = target: Neu5Ac(a2-3)Gal(b1-4)GlcNAc(b1-3)GalNAc
Procedure, shortened: as §1

[10] = target: Neu5Ac(a2-3)Gal(b1-4)[Fuc(a1-3)]GlcNAc(b1-6)[Gal(b1-3)]GalNAc
Procedure, shortened: as §1

[11] = target: Neu5Ac(a2-6)Gal(b1-4)GlcNAc(b1-2)Man(a1-3)[Man(a1-6)]Man(b1-4)GlcNAc(b1-4)GlcNAc
Procedure, shortened: as §1

[12] = target: Neu5Ac(a2-6)Gal(b1-4)GlcNAc(b1-3)Gal(b1-4)GlcNAc(b1-6)[Gal(b1-3)]GalNAc
Procedure, shortened: as §1

[13] = target: Neu5Ac(a2-6)GalNAc(b1-4)GlcNAc6S
Procedure, shortened: as §1

[14] = target: Neu5Ac(a2-8)Neu5Ac(a2-8)Neu5Ac
Procedure, shortened: as §1

[15] = target: Neu5Gc(a2-3)Gal(b1-3)[Fuc(a1-4)]GlcNAc
Procedure, shortened: as §1

[16] = target: Neu5Gc(a2-3)Gal(b1-4)GlcNAc
Procedure, shortened: as §1

B1: SBD-G4S3-SBD (protein)
chain: MASIPSSASVQLDSYNYDGSTFSGKIYVKNIAYSKKVTVVYADGSDNWNNNGNIIAASFSGPISGSNYEYWTFSASVKGIKEFYIKYEVSGKTYYDNNNSANYQVSTGGGGSGGGGSGGGGSEFASIPSSASVQLDSYNYDGSTFSGKIYVKNIAYSKKVTVVYADGSDNWNNNGNIIAASFSGPISGSNYEYWTFSASVKGIKEFYIKYEVSGKTYYDNNNSANYQVST
glycan array binding signal (z-score) [1]: -0.37
glycan array binding signal (z-score) [2]: 5.44
glycan array binding signal (z-score) [3]: -0.39
glycan array binding signal (z-score) [4]: -0.26
glycan array binding signal (z-score) [5]: -0.406
glycan array binding signal (z-score) [6]: -0.125
glycan array binding signal (z-score) [7]: -0.351
glycan array binding signal (z-score) [8]: -0.389
glycan array binding signal (z-score) (Neu5Ac(a2-3)Gal(b1-4)Glc): -0.399
glycan array binding signal (z-score) [9]: -0.327
glycan array binding signal (z-score) [10]: 4.53
glycan array binding signal (z-score) [11]: 0.556
glycan array binding signal (z-score) [12]: -0.221
glycan array binding signal (z-score) [13]: -0.365
glycan array binding signal (z-score) [14]: -0.377
glycan array binding signal (z-score) [15]: -0.366
glycan array binding signal (z-score) [16]: -0.326
